Bioassay records deposited in PubChem BioAssay by National Center for Advancing Translational Sciences (NCATS).
An excerpt weighted towards active compounds, which were near 19% of everything screened.
HT1080NT lethal: qHTS for induction of synthetic lethality in tumor cells producing 2HG: qHTS for the HT-1080-NT fibrosarcoma cell line; HT-1080-NT fibrosarcoma viability, CellTiter-Glo ATP luminescence, 48 h; Potency, µM (titrated, usually from 46.1 µM), hits mostly cytotoxic; 360,000 tested, 1.6% active;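 also: NT is the 2HG producing partner of a matched IDH1 knockdown line; nearly all actives have a fitted effect of over 55% in size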
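Toxicity toward the 2HG-producing NT line was scored as %Activity, normalised to DMSO and no-cell wells, from CellTiter-Glo luminescence after 48 hours' treatment.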
DT40 TDP1 CPT: qHTS for Inhibitors of human tyrosyl-DNA phosphodiesterase 1 (TDP1): qHTS in cells in presence of CPT; chicken DT40 Tdp1-/-;hTDP1 cells + 20 nM CPT, ATP luminescence, 48 h; Potency, µM (series often up to 46.2 µM), usual class: inhibitors; 420,000 tested, 12% active; AID 686979, 2013; also: nearly all actives have a fitted effect of over 55% in size
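Chicken DT40 Tdp1-/- cells complemented with human TDP1, 400 cells/well, exposed to compounds plus 20 nM camptothecin for at least 48 h at 37 C; viability read as ATP content by CellTiter-Glo luminescence.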
IL-1B inflam inh: qHTS for Inhibitors of Inflammasome Signaling: IL-1-beta AlphaLISA Primary Screen. AID 743279, 2014. THP-1 LPS/ATP IL-1B secretion, AlphaLISA, 16 h; active compounds read low. activity change, % at 57.5 µM. 360,000 tested, 4.7% active; in the data active = activity change below about -50%; inconclusive = mostly about -30% to -49%
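Secreted IL-1B measured by AlphaLISA bead assay after 16 h compound exposure of THP-1 cells; compounds (final up to 57.5 uM) added 1 h before LPS (250 ng/mL) and ATP (1.25 mM) stimulation; lower signal means less secretion.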
TDP1 cell noCPT: qHTS for Inhibitors of human tyrosyl-DNA phosphodiesterase 1 (TDP1): qHTS in cells in absence of CPT. DT40 Tdp1-/- hTDP1 cells, no CPT, ATP luminescence, 48 h. Potency, µM (titrated, usually from 46.2 µM), actives largely listed as inhibitors. 420,000 tested, 15% active. AID 686978, 2013; also: nearly all actives have a fitted effect of over 55% in size
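Readout: luminescence from CellTiter-Glo after 30 min in the dark at RT. Cells: DT40 Tdp1-/- with stable hTDP1, 400/well. Exposure: compounds alone, ≥48 hr, 37 °C.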
HT1080 IDH1KD tx: qHTS for induction of synthetic lethality in tumor cells producing 2HG: qHTS for the HT-1080-IDH1KD cell line. Potency, µM (titrated, usually from 46.1 µM), usual class: cytotoxic. HT-1080 IDH1 knockdown viability, ATP luminescence, 48 h. 360,000 tested, 2% active
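After a 2 h attachment period, IDH1KD HT-1080 cells took pin-transferred compound for 48 h at 37 °C; ATP-based luminescence after 10 min room-temperature reagent incubation reported viability.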
Large screens that a line does not name were inactive; ! = not active in a repeat. Unless noted, calls follow the shape of the dose curve; as a rule, active = well fitted curve in the direction sought with a large enough effect; inconclusive = small, poorly fitted or top-dose-only effect, or another doubt; inactive = no such curve, though single readings can be large; an effect the other way counts as inactive or inconclusive.

CCOC(=O)Cc1csc(NC(=O)C2CCCN(S(=O)(=O)c3cnc[nH]3)C2)n1 (centres undefined)	none
CCc1nc2ccc(C(=O)NC3CCN(Cc4ccccc4)CC3)cn2c1N(CC)Cc1cccc(Br)c1	HT1080NT lethal inconclusive, DT40 TDP1 CPT 15µM, IL-1B inflam inh -102, TDP1 cell noCPT 12µM, HT1080 IDH1KD tx 23µM
O=c1[nH]nc(CNc2ccc(C(F)(F)F)cc2)c2ccccc12	DT40 TDP1 CPT 12µM, TDP1 cell noCPT 15µM
CC(C)Oc1cccc(C(=O)C2CCCN(Cc3cnc(N4CCCC4)s3)C2)c1 (centres undefined)	DT40 TDP1 CPT inconclusive, IL-1B inflam inh inconclusive, TDP1 cell noCPT inconclusive
Cc1cccc(C)c1NC(=O)C(c1ccc(C#N)cc1)n1c(=O)c(-c2cc3ccccc3[nH]2)nc2ccccc21 (centres undefined)	HT1080NT lethal inconclusive, DT40 TDP1 CPT 12µM, TDP1 cell noCPT 9.2µM, HT1080 IDH1KD tx inconclusive
Cc1ccc(CNC(=O)COC(=O)CCOc2ccc(C)cc2)cc1	none
COc1cccc(C=O)c1OCCCOc1cccc2cccnc12	HT1080NT lethal inconclusive, DT40 TDP1 CPT inconclusive, TDP1 cell noCPT 20.6µM, HT1080 IDH1KD tx inconclusive
CC(=O)/C=C/n1c(=S)oc2ccccc21	HT1080NT lethal 5.17µM, DT40 TDP1 CPT 0.82µM, IL-1B inflam inh -97.8, TDP1 cell noCPT 0.651µM, HT1080 IDH1KD tx 5.17µM
CN(Cc1ccc2ccccc2c1)C(=O)c1ccc(C(F)(F)F)cc1	IL-1B inflam inh inconclusive
Nc1[nH]c(C(=O)c2ccccc2)c(-c2ccccc2C(F)(F)F)c1C(=O)NCCc1c[nH]c2ccccc12	HT1080NT lethal inconclusive, DT40 TDP1 CPT inconclusive, TDP1 cell noCPT inconclusive, HT1080 IDH1KD tx inconclusive
CCN(CC)S(=O)(=O)c1ccc(SCC(=O)c2c(N)n(C3CC3)c(=O)[nH]c2=O)nc1	DT40 TDP1 CPT inconclusive, TDP1 cell noCPT 20.6µM
COC(=O)C1=C(C)N(Cc2ccccc2)C(=NCc2ccccc2)N[C@H]1c1cccc(C(F)(F)F)c1	HT1080NT lethal inconclusive, DT40 TDP1 CPT 5.8µM, IL-1B inflam inh inconclusive, TDP1 cell noCPT 5.8µM, HT1080 IDH1KD tx inconclusive
CCOc1ccc(NC(=O)c2cc3c(-c4ccccc4F)nn(C)c3s2)cc1	DT40 TDP1 CPT inconclusive (no result: HT1080NT lethal, IL-1B inflam inh, HT1080 IDH1KD tx)
O=C(NCCN1C(=O)S/C(=C\c2ccc(Cl)c([N+](=O)[O-])c2)C1=O)C1=COCCO1	HT1080NT lethal 14.6µM, DT40 TDP1 CPT 20.6µM, IL-1B inflam inh -103.0, TDP1 cell noCPT 8.2µM, HT1080 IDH1KD tx inconclusive
CN(C)c1ccc(-c2ccnc3c2CC(C)(C(=O)NCc2ccncc2)O3)cc1 (centres undefined)	DT40 TDP1 CPT inconclusive, TDP1 cell noCPT inconclusive
Cc1ccc([N+](=O)[O-])c(OCCCN2CCC(Cc3ccccc3)CC2)c1	HT1080NT lethal inconclusive, DT40 TDP1 CPT 21µM, IL-1B inflam inh -60, TDP1 cell noCPT 21µM, HT1080 IDH1KD tx inconclusive
CS/C(=N/S(=O)(=O)c1ccc(C)cc1)c1ccccc1	IL-1B inflam inh -55.5
COc1cc(CN(C(=O)c2ccco2)c2ccc(C)cc2)ccc1O	none
CCOC(=O)c1cc2c(ccn2C)n1CC(=O)N(C)C	none
CC1=C(C(=O)O)N2C(=O)C(NC(=O)C(N)c3ccccc3)C2SC1 (centres undefined)	none (no result: HT1080NT lethal, IL-1B inflam inh, HT1080 IDH1KD tx)
CC1CCN(S(=O)(=O)c2ccc3c(c2)N(CC(=O)NCCCN2CCCC(C)C2)C(=O)CS3)CC1 (centres undefined)	DT40 TDP1 CPT 15µM!, TDP1 cell noCPT 15µM!
NC(=O)Cn1c(-c2nonc2N)nc2ccccc21	none
Cc1nc2ccccc2c2oc(C(=O)NCc3ccccn3)cc12	DT40 TDP1 CPT inconclusive, TDP1 cell noCPT inconclusive
COc1ccc(CCc2nc(C)ccc2O)cc1	TDP1 cell noCPT inconclusive
O=C(c1ccc(Cl)cc1)c1c[nH]c(C(=O)C(Cl)(Cl)Cl)c1	DT40 TDP1 CPT 12µM, IL-1B inflam inh -112, TDP1 cell noCPT 12µM
CCCCCc1ccnc(CC(=O)c2ccc(OC)cc2)c1	DT40 TDP1 CPT 8.2µM, TDP1 cell noCPT 8.2µM
COc1cc(/C=N/NC(=O)c2ccoc2C)cc(OC)c1OC	DT40 TDP1 CPT inconclusive, TDP1 cell noCPT 13µM
COc1ccc(C(=O)c2oc3ccccc3c2NC(=O)c2cccc(OC)c2)cc1	none (no result: HT1080NT lethal, IL-1B inflam inh, HT1080 IDH1KD tx)
COc1ccc(/C=C/C(O)=C(\C#N)c2nnc(N3CCOCC3)n2-c2ccccc2)cc1OC	DT40 TDP1 CPT inconclusive, TDP1 cell noCPT inconclusive
Cc1onc(-c2ccccc2Cl)c1C(=O)Oc1cc(F)cc(F)c1	none (no result: HT1080NT lethal, IL-1B inflam inh, HT1080 IDH1KD tx)
Cc1ccc(NC(=O)CSC2=NN3CCCC(=O)N=C3S2)cc1Cl	DT40 TDP1 CPT inconclusive, TDP1 cell noCPT 20.6µM
O=C(CSc1nncs1)NNC(=O)c1ccco1	none
CC(=O)Oc1ccc(OC(C)=O)c(SCCCCCN2CCOCC2)c1	HT1080NT lethal inconclusive, DT40 TDP1 CPT inconclusive, TDP1 cell noCPT 3.7µM, HT1080 IDH1KD tx inconclusive
COc1ccc(-c2noc(COc3ccccc3OC)n2)cc1OC	DT40 TDP1 CPT 16.4µM, TDP1 cell noCPT inconclusive
CCCOc1cccc(C2c3c(oc4ccc(F)cc4c3=O)C(=O)N2CCCN2CCOCC2)c1 (centres undefined)	none (no result: HT1080NT lethal, IL-1B inflam inh, HT1080 IDH1KD tx)
C[C@H](NC(=O)CCCOc1ccc(Cl)cc1Cl)c1nnc2ccccn12	none
CCOC(=O)c1cnc(-c2ccccc2)nc1Oc1ccc(Cl)c(Cl)c1	none
Cc1ccc2[nH]c(=O)c(CN(Cc3cccs3)C(=S)NCc3ccco3)cc2c1	DT40 TDP1 CPT inconclusive, TDP1 cell noCPT 16µM
CC1NC(=S)N(Cc2ccccc2)C1=O (centres undefined)	none
COc1cc2ccnc(Cc3cccc(OC)c3OC)c2cc1OC	DT40 TDP1 CPT inconclusive, TDP1 cell noCPT 13µM
COc1ccc(NC(=O)Cc2csc(NC(=O)Nc3ccccc3OC)n2)cc1	DT40 TDP1 CPT 26µM, TDP1 cell noCPT 23µM
CN1CCN(c2ccccc2NC(=O)c2cccc([N+](=O)[O-])c2)CC1	none
Cc1ccc(C(=O)CSc2nc3cc(C(=O)NC4CCCC4)ccc3c(=O)n2CC2CCCO2)c(C)c1 (centres undefined)	DT40 TDP1 CPT 10µM, TDP1 cell noCPT inconclusive (no result: HT1080NT lethal, IL-1B inflam inh, HT1080 IDH1KD tx)
COc1c(C)cc(C(=O)C2CCCN(Cc3ccc(Oc4ncccn4)cc3)C2)cc1C (centres undefined)	DT40 TDP1 CPT inconclusive, TDP1 cell noCPT 15µM
